Screening results as filed in PubChem BioAssay.
An excerpt weighted towards active compounds, which were near 1.3% of everything screened.
KCNH2 3.1 inh: KCNH2 3.1 (human) potassium channel inhibition. U2OS KCNH2 3.1, thallium flux FluxOr; hits give low values. activity change, % (tested at about 1.8 µM). 0.95% of 340,000 active;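 active = maximum activity change below -70%; inconclusive = maximum activity change from -70% to -50%; inactive = maximum activity change above -50%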;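 note: thallium influx rate constant from kinetic fluorescence after stimulation buffer; % is set by controls: 0 for no effect and ±100 for the full control effect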
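Kinetic fluorescence (2 min after stimulation buffer) measures Tl+ influx through KCNH2 3.1 expressed by viral transduction in U2OS cells; the rate constant is normalized against DMSO controls serving as positive and negative references.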
hERG WT inh: inhibitors of human wildtype KCNH2 potassium channel; 0.37% of 340,000 active; U2OS, BacMam KCNH2, thallium flux FluxOr; hits give low values; activity change, % at 1.84 µM; Q12809;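 active = maximum activity change below -70%; inconclusive = maximum activity change between -70% and -50%; inactive = maximum activity change above -50%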; note: % is set by controls: 0 for no effect and ±100 for the full control effect
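U2OS cells transduced with wild-type KCNH2 virus are loaded with FluxOr dye for 45 min, and thallium flux is measured in kinetic reads before and after stimulation buffer. Rate constants are normalized to DMSO controls.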
TRPML1 blocker: human mucolipin-1 channel inhibition; Q9GZU1; TRPML1-inducible cells, Ca2+ dye fluorescence, FDSS; hits give low values; inhibition of EC80 agonist-evoked calcium signal; activity change, negative = inhibition, % (test concentration not listed); 0.02% of 390,000 active; AID 624415; in the data active = activity change below about -50%; inconclusive = between about -30% and that limit;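 note: stimulus is agonist 54-4 at its EC80 concentration; % is set by controls: 0 for no effect and ±100 for the full control effect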
Target sequence (Q9GZU1 whole entry, looked up): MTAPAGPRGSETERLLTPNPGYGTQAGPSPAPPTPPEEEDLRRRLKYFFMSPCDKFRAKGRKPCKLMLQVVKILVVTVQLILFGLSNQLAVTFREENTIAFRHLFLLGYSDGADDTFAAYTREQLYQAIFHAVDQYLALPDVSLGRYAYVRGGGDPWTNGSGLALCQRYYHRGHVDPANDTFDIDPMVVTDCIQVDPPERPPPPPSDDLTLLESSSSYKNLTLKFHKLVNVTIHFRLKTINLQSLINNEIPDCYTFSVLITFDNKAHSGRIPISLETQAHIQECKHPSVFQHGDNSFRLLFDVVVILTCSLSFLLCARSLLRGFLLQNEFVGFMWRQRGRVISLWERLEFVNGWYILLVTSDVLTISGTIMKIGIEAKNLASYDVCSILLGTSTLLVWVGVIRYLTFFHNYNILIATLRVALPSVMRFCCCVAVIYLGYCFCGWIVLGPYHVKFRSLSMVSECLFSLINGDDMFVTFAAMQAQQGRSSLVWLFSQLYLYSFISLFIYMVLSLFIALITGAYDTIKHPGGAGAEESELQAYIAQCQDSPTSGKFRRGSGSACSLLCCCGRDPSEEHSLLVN
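TRPML1-DL cells, Tet-induced overnight (~16 h, 37 °C) at 1,500 cells/well, were loaded with Ca8 no-wash dye plus quencher for 45-90 min at room temperature. Compounds were pinned during FDSS kinetic reading; agonist 54-4 at EC80 (4 uM final) then added.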
TRPV1 ag: human TRPV1 agonism; Q8NER1; TRPV1-expressing cells, Fluo-8 calcium influx, agonist mode; activation, % at 8.33 µM; 0.19% of 320,000 active; in the data active = activation above about 80%; inconclusive = between about 30% and that limit; note: 0% is about no effect
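Fluo-8 calcium influx in TRPV1-expressing cells, kinetic read (ex 480/em 520 nm). Compound added and read 3 min for agonist activity, followed by capsaicin at EC20 final and 2 min further read for enhancement.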
TRPML1 agonist: human mucolipin-1 channel agonism; Q9GZU1; TRPML1-expressing cells, Ca2+ dye fluorescence, FDSS; activation, % (test concentration not listed); 0.12% of 410,000 active; in the data active = activation above about 50%; inconclusive = mostly about 30% to 49%; note: 0% is about no effect
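Tet-induced TRPML1-DL cells, 1,500 per well, cultured overnight, were loaded with a no-wash Ca2+ dye for 45–90 min. Calcium fluorescence was recorded on the FDSS for 110 s after compound addition, before the EC80 agonist (4 uM 54-4) was added.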
TRPV1 potentiator: enhances activation of the human vanilloid receptor TRPV1. AID 540277. Q8NER1. TRPV1-expressing cells, Fluo-8 calcium influx, capsaicin EC20 potentiation. 0.02% of 320,000 active. potentiation, % at 8.33 µM; in the data active = potentiation above about 80%; inconclusive = between about 30% and that limit; note: 0% is about no effect
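TRPV1-expressing cells were cultured overnight at 35.5C and loaded with Fluo-8 calcium dye for 40 to 90 min at room temperature. After a 10 s baseline, compound was added and calcium influx was read kinetically for 3 min (ex 480/em 520 nm).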
The depositor's hits bear a star.

Results for Cc1ccccc1CS(=O)(=O)Cc1ccc(C(=O)NCCc2ccc(Cl)cc2)o1 ?
TRPML1 blocker: -2; TRPML1 agonist: 3

What do the screens show for `COc1ccccc1CNC(=O)CSc1nc(=O)[nH]c2c1CCC2`?
TRPML1 blocker: 11; TRPML1 agonist: -1

Results for CCOC(=O)c1[nH]c(C)c(C(=O)c2ccc(C)cc2)c1C ?
KCNH2 3.1 inh: 0; hERG WT inh: -12; TRPML1 blocker: 1; TRPV1 ag: 90*; TRPML1 agonist: 2; TRPV1 potentiator: 0

Results for COc1cc2c(C)nc3c(c(C)nn3-c3ccccc3)c2cc1OC ?
KCNH2 3.1 inh: -81*; hERG WT inh: 18; TRPML1 blocker: 10; TRPV1 ag: -3; TRPML1 agonist: 0; TRPV1 potentiator: -5

How did CCOC(=O)c1nn(-c2ccc(Cl)cc2)c2nnc(Cc3ccc(C)cc3)c(=O)n12 do in these assays?
KCNH2 3.1 inh: -88*; hERG WT inh: -6; TRPML1 blocker: 7; TRPV1 ag: inconclusive; TRPML1 agonist: 4; TRPV1 potentiator: -3

How did CCN(Cc1ccccc1)c1ccc(/C=C/c2nccc3ccccc23)cc1 do in these assays?
TRPML1 agonist: 22

How did CCc1cccc(C)c1Nc1c(-c2ccc(SC)cc2)nc2sccn12 do in these assays?
TRPML1 blocker: 30; TRPML1 agonist: 2

What do the screens show for `O=c1[nH]/c(=C/c2ccc3c(c2)OCO3)c(=O)[nH]/c1=C/c1ccc2c(c1)OCO2`?
TRPML1 agonist: 1

What do the screens show for `O=C(C[n+]1ccccc1Br)c1ccc2c(c1)CCCC2`?
TRPML1 agonist: 0

How did CCC(C)[C@H]1CNCCN1CCC12CC3CC(CC(C3)C1)C2 (some centres not stated) do in these assays?
KCNH2 3.1 inh: -136*; hERG WT inh: -15; TRPML1 blocker: 67; TRPV1 ag: -1; TRPML1 agonist: 0; TRPV1 potentiator: 2

Results for FC(F)Oc1ccc(NC(=S)NCc2nc3ccccc3[nH]2)cc1 ?
KCNH2 3.1 inh: -85*; hERG WT inh: 26; TRPML1 blocker: -13; TRPV1 ag: -2; TRPML1 agonist: 0; TRPV1 potentiator: inconclusive

Results for CCOC(=O)C1(Cc2cccc(F)c2)CCN(Cc2cn(CC)nc2C)CC1 ?
KCNH2 3.1 inh: -1; hERG WT inh: 2; TRPML1 blocker: -6; TRPV1 ag: 11; TRPML1 agonist: 1; TRPV1 potentiator: -7

How did Oc1ccc(Cl)cc1C1C=C(c2ccc3c(c2)OCO3)NC(c2ccc(Cl)cc2)N1 (configuration not stated) do in these assays?
TRPML1 agonist: 3

Results for COCCCCOc1cc2nc(N3CCCN(C)CC3)nc(NC3CCN(C)CC3)c2cc1OC ?
TRPML1 agonist: 0

What do the screens show for `CC(=O)NCCC(=O)Nc1cc(S(=O)(=O)N2CCCCC2)ccc1Oc1ccccc1`?
KCNH2 3.1 inh: -17; hERG WT inh: -71*; TRPML1 blocker: 7; TRPV1 ag: 2; TRPML1 agonist: 0; TRPV1 potentiator: -11

How did CCCCn1c(/C=N/Nc2nc3ccccc3[nH]2)nc2ccccc21 do in these assays?
KCNH2 3.1 inh: -44; hERG WT inh: -73*; TRPML1 blocker: -4; TRPV1 ag: 1; TRPML1 agonist: -1; TRPV1 potentiator: -10

How did CCCN1CCC(=O)N([C@H](CSc2ccc(OC)cc2)c2ccccc2)CC1 do in these assays?
KCNH2 3.1 inh: -93*; hERG WT inh: -39; TRPML1 blocker: 0; TRPV1 ag: 11; TRPML1 agonist: -1; TRPV1 potentiator: 9

What do the screens show for `CSCCC(c1nnnn1-c1c(C)cccc1C)N1CCN(C/C=C/c2ccccc2)CC1` (configuration not stated)?
TRPML1 agonist: 69*

What do the screens show for `Cc1ccc(NC(=O)CN2C(=O)C3(SCC(=O)N3c3ccc(F)c(F)c3)c3ccccc32)c(C)c1` (configuration not stated)?
TRPML1 blocker: -4; TRPML1 agonist: 1

What do the screens show for `CCOc1ccc(C(=O)Nc2ccc3nc(SCC(=O)N4CCOCC4)sc3c2)cc1`?
TRPML1 blocker: -21; TRPML1 agonist: 3

What do the screens show for `COc1ccc(Cn2nc(-c3ccccc3)c(N3CCCCC3)cc2=O)cc1`?
KCNH2 3.1 inh: inconclusive; hERG WT inh: -14; TRPML1 blocker: 1; TRPV1 ag: 85*; TRPML1 agonist: 1; TRPV1 potentiator: 14

How did Cc1nc(N2CCCC2)ncc1C(=O)N1CCN(c2ccc(Cl)cc2)CC1 do in these assays?
TRPML1 blocker: -28; TRPML1 agonist: 2

Results for CCCCCCCCc1nc(SC(C)C(=O)O)n[nH]1 (configuration not stated) ?
KCNH2 3.1 inh: -105*; hERG WT inh: -7; TRPML1 blocker: -9; TRPV1 ag: 2; TRPML1 agonist: 0; TRPV1 potentiator: 20

What do the screens show for `CCCCSC1=C(C#N)C(c2ccccc2C)CC(=O)N1` (configuration not stated)?
KCNH2 3.1 inh: 5; hERG WT inh: -311*; TRPML1 blocker: 6; TRPV1 ag: 3; TRPML1 agonist: -1; TRPV1 potentiator: -2

Results for COc1ccc(C(=O)CCN2CCN(c3ccccc3OC)CC2)cc1 ?
KCNH2 3.1 inh: 3; hERG WT inh: -4; TRPML1 blocker: -8; TRPV1 ag: -7; TRPML1 agonist: 0; TRPV1 potentiator: 8

Results for N#Cc1c(N2CCN(c3ccc([N+](=O)[O-])cc3)CC2)[n+](=O)c2ccc(Cl)cc2n1[O-] ?
KCNH2 3.1 inh: -97*; hERG WT inh: inconclusive; TRPML1 blocker: 24; TRPML1 agonist: 0

How did CCOC(=O)c1ccc(NC(=O)CN2C(=O)c3cccnc3Sc3ccccc32)cc1 do in these assays?
TRPML1 blocker: -29; TRPML1 agonist: 2

How did O=C(OCC(=O)N1N=C(c2ccc(Cl)cc2)CC1c1ccco1)c1ccco1 (configuration not stated) do in these assays?
KCNH2 3.1 inh: 1; hERG WT inh: -16; TRPML1 blocker: 4; TRPV1 ag: -3; TRPML1 agonist: 0; TRPV1 potentiator: 2

How did O=[N+]([O-])c1ccc(C(O)CN2CCN(C/C=C/c3ccccc3)CC2)cc1 (configuration not stated) do in these assays?
KCNH2 3.1 inh: -113*; hERG WT inh: -94*; TRPML1 blocker: 11; TRPV1 ag: 2; TRPML1 agonist: 0; TRPV1 potentiator: -4

How did CCN(CC)S(=O)(=O)c1cccc(C(=O)OCC(=O)Nc2ccc3c(c2)c2ccccc2n3CC)c1 do in these assays?
KCNH2 3.1 inh: 9; hERG WT inh: -119*; TRPML1 blocker: -13; TRPV1 ag: -3; TRPML1 agonist: -1; TRPV1 potentiator: 6
